# Screening results (PubChem)
# Hits are enriched below; roughly 5.9% of the tested compounds scored in any of these assays.
# GLP1R inv ag = acts as inverse agonist at human GLP-1 receptor | P43220 | HEK293 GLP-1R CRE-luciferase, luminescence, 24 h; GLP-1R form is constitutively active | Potency, µM (doses to about 38.3 µM), inactives show at the highest dose activity change, negative = inhibition, most hits filed as inhibitors | 410,000 compounds, 1.6% hits; note: % is set by controls: 0 for no effect and ±100 for the full control effect; nearly all actives have a fitted effect of over 55% in size
# Target sequence (P43220 whole entry, looked up): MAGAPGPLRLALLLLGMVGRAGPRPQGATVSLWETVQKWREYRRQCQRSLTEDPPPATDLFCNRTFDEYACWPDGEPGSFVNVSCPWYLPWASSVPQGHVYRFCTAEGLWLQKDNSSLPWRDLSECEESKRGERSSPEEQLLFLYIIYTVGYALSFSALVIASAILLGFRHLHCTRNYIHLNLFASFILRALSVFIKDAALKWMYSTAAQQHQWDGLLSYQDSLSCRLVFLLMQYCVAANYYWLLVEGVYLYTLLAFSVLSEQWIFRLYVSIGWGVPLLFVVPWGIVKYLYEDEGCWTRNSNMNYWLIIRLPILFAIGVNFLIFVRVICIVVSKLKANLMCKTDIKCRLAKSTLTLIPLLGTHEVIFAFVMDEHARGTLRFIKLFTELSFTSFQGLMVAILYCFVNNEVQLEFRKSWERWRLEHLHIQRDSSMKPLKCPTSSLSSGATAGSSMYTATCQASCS
#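 Constitutively active GLP-1R drives a cAMP-responsive luciferase in stably transfected HEK293 cells; test compounds are added after overnight (12 h) attachment and left 24 hr, and signal loss in luminescence marks inhibition.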
# RORg inh = inhibitors of mouse ROR gamma transcriptional activity; P51450; Drosophila S2 Gal4-RORgamma UAS-luciferase reporter, 20 h; Potency, µM (top dose mostly 53.6 µM), for the others: top-dose activity change, negative = inhibition, hits mostly inhibitors; 310,000 compounds, 5.4% hits; note: % is set by controls: 0 for no effect and ±100 for the full control effect; nearly all actives have a fitted effect of over 60% in size
#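 Drosophila Schneider cells stably carrying a metallothionein-driven Gal4 DBD–ROR gamma fusion and a UAS-Photinus luciferase reporter were exposed to compound for 1 hr, then induced with copper sulfate (700 uM final) for 20 hr at ambient temperature before luminescence reading.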
# GLP-1R agonist = agonists of human GLP-1 receptor; 380,000 compounds, 0.007% hits; HEK293 GLP-1R CRE-luciferase, luminescence, 4-6 h; cells express a hypersensitive GLP-1R form; P43220; AID 624172; Potency, µM (titrated, usually from 45.6 µM), without a hit: at the top dose activation, actives largely listed as activators; note: % of control where 0% means no effect
# VP16 counter = counter-screen for ROR gamma inhibitors: Gal4-VP16 reporter; Drosophila S2 Gal4-VP16 UAS-luciferase, luminescence, 20 h; Potency, µM (titrated, usually from 53.6 µM), inactives show at the top dose activity, negative = inhibition, hits mostly inhibitors; 310,000 compounds, 3.5% hits; AID 2546;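 note: Gal4-VP16 expression switched on by copper sulfate through the metallothionein promoter; % is set by controls: 0 for no effect and ±100 for the full control effect; nearly all actives have a fitted effect of over 50% in size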
# GLP1R cytotox = cytotoxicity counter-screen for GLP-1 receptor inverse agonists; HEK293 cAMP-luciferase reporter cells, luminescence, 24 h; Potency, µM (top dose mostly 38.3 µM), without a hit: at the highest dose activity change, negative = inhibition, actives largely listed as inhibitors; 410,000 compounds, 0.13% hits; AID 624418;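 note: loss of luciferase light is scored as toxicity; % is set by controls: 0 for no effect and ±100 for the full control effect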
#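 Seeding density was 200 cells/uL; after overnight-length (12 h) culture, 23 nL compounds went on for 24 h at 37 °C. Readout used a luciferase detection reagent, luminescence taken after 12 min at room temperature.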
# An asterisk follows results filed as active; ? = inconclusive; . = no result shown; ! = not confirmed by another sample; [ ] = dose if it differs, or a comment. Calls come from the whole dose curve; as a rule, active = well fitted curve in the direction sought with a large enough effect; inconclusive = small, poorly fitted or top-dose-only effect, or another doubt; inactive = no such curve, though single readings can be large; an effect the other way counts as inactive or inconclusive. Potency is the fitted concentration of half-maximal effect.
SMILES,GLP1R inv ag,RORg inh,GLP-1R agonist,VP16 counter,GLP1R cytotox
COc1ccc(S(=O)(=O)N(CCO)c2ccccc2CN(C)CC=Cc2ccc(Cl)cc2)cc1,.,-40.5%,.,14.1µM*,.
COc1cccc(-c2cc(C(=O)NCc3ccco3)no2)c1,8.8%,?,-9.8%,9.3%,-3.8%
O=C(N/N=C/c1ccc(Br)s1)Nc1ccccc1,-19.9%,-72.1%,14.1%,?,3.2%
O=C(CSc1nc2c(c(=O)[nH]1)CCCC2)Nc1cccc(O)c1,19.3%,.,.,.,-0.9%
Cc1ccc(CC(=O)N2CCN(c3cccc(C(F)(F)F)c3)CC2)cc1,8.91µM*,?,0.1%,2.1%,-14.4%
Cc1ccnc(NC(=O)c2sc3cc(Cl)ccc3c2Cl)c1,23.6%,2µM*,2.6%,?,4.2%
CS(=O)(=O)Nc1cccc(-c2cncnc2NCc2cccs2)c1,.,29.4%,.,5.4%,.
C=C(C)CNC(=S)NNC(=O)CCn1c2cc(Cl)ccc2c2ccc(Cl)cc21,11.2µM*,5.01µM*,-12.1%,8.91µM*,-7.6%
Cc1nc(SCc2ccc(OCCC(C)C)cc2)n[nH]1,20.1%,-26.3%,23.3%,?,-2.3%
Cc1nc(C)c(C(=O)Nc2ncc([N+](=O)[O-])s2)o1,3.98µM*,7.94µM*,-3.2%,?,-6.9%
CC(C)(C)/C(O)=C(/C#N)c1nc2ccccc2[nH]1,0.0%,11.2µM*,9.0%,?,3.8%
CC[C@H]1C2=C3C(CC[C@H]4C(OCc5ccc(F)cc5C(F)(F)F)OC[C@](C)([C@@H]34)N(C(=O)OC(C)(C)C)C2)C2COC(=O)OCC21 (stereo partly drawn),.,4.5%,.,2.9%,.
CC(C)(C)OC(=O)N1CCC(c2c(C(=O)NCc3ccco3)cnn2-c2ccc(F)cc2F)CC1,-9.1%,.,.,.,0.2%
COc1ccc2nc(SCC(=O)NC3CCCc4ccccc43)[nH]c2c1 (stereo not drawn),?,21.4%,-1.1%,-11.5%,-14.2%
COc1ccccc1CNC(=O)CN1C(=O)CSc2ccc(S(=O)(=O)N3CCCCC3)cc21,?,.,9.5%,.,-6.6%
CCOc1ccc(C(=O)Nc2nnc(C3=COCCO3)o2)cc1,1.4%,2.51µM*,0.3%,1µM*,?
COc1cc(NC(=S)NCCC(c2ccccc2)c2ccccc2)c(OC)cc1Cl,?,5.01µM*,-3.5%,3.16µM*,-17.1%
Cc1cc(C)cc(NC(=S)NCc2cccn2C)c1,0.0%,2.82µM*,-7.1%,10µM*,-16.7%
O=C(NS(=O)(=O)c1ccc(F)cc1)O[C@@H]1C(=O)c2cc(Br)ccc2O[C@H]1c1ccc2c(c1)OCO2,.,-17.7%,.,-7.7%,.
CC(C)C1Cc2c(sc(NC(=S)NC(=O)c3ccccc3)c2C#N)CO1 (stereo not drawn),38.4%,5.62µM*,-7.5%,?,4.4%
S=C(Nc1ccccc1)Nc1ccc(Br)cc1,?,?,0.3%,?,-5.5%
Cc1cnccc1CN(C)Cc1cn(C)nc1-c1cccc(Cl)c1,-40.4%,0.8%,12.5%,-5.1%,-1.3%
c1ccc(C2Nc3ccccc3-c3nc4ccccc4n32)nc1 (stereo not drawn),-46.4%,8.91µM*,15.4%,-8.7%,-1.6%
CC(=O)Nc1ccccc1-c1nc2ccccc2n(C(C)C(=O)Nc2ccccc2C(F)(F)F)c1=O (stereo not drawn),-12.6%,.,.,.,-4.3%
CCOc1ccc(C(=O)/C=C/c2cc(OC)c(OC)c(OC)c2)cc1,?,?,-0.3%,0.4%,-18.0%
COc1ccccc1CN1CN(S(=O)(=O)c2ccccc2)c2nc3ccccc3nc21,2.82µM*,18.2%,9.1%,17.4%,-25.4%
CCC1=NN(C(=O)C(=O)Nc2ccc(Br)cc2)C(O)(C(F)(F)F)C1 (stereo not drawn),?,2.82µM*,-0.7%,5.01µM*,?
Oc1cccc(NC(=S)Nc2ccc(SC(F)F)cc2)c1,?,-9.8%,1.9%,4.3%,-15.1%
N#CCCn1cc(/C=N/NC(N)=S)c(-c2ccccc2)n1,?,6.31µM*,14.0%,7.08µM*,?
CCOc1ccc(NC(=O)CC2C(=O)OCCN2CC)cc1 (stereo not drawn),11.8%,.,.,.,-1.0%
